# Results from PubChem BioAssay (NCI).
# This is part of a sample that, as a whole, favours compounds with a hit. Of some 83,000 tested, about 20% had one in any assay.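 Compound tested at a single concentration for 48 hours in 96-well plates; a percent growth value below 10 was scored as active.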 A number with no mark means an inactive call. The source made the active and inactive calls.
# Columns and labels:
# Assay in all cases: NCI-60 one-dose screen, 48 h (100 = growth as untreated, 0 = no growth, -100 = all killed)
# Details in all cases: 10 µM
# [1] = system: SK-MEL-2 melanoma
# [2] = system: SN12C renal
# [3] = system: UO-31 renal
# [4] = system: TK-10 renal
# [5] = system: ACHN renal
# [6] = system: CAKI-1 renal
# [7] = system: A498 renal
# [8] = system: MOLT-4 leukemia
# [9] = system: SR leukemia
# [10] = system: RPMI-8226 leukemia
# [11] = system: OVCAR-8 ovarian
# [12] = system: OVCAR-5 ovarian
# [13] = system: OVCAR-4 ovarian
# [14] = system: SK-OV-3 ovarian
# [15] = system: IGROV1 ovarian
# [16] = system: OVCAR-3 ovarian
# [17] = system: HS 578T breast
# [18] = system: NCI/ADR-RES ovarian
# [19] = system: CCRF-CEM leukemia
Compound,growth [1],growth [2] [%],growth [3] [%],growth [4] [%],growth [5] [%],growth [6] [%],growth [7],growth [8] [%],growth [9],growth [10] [%],growth [11],growth [12] [%],growth [13] [%],growth [14] [%],growth [15] [%],growth [16],growth [17] [%],growth [18] [%],growth [19] [%]
Cn1c([N+](=O)[O-])cnc1C=C1C(=O)c2ccccc2C1=O,1.67% (active),42.9,20.7,48.8,37.4,37.3,70.1%,21.8,7.25% (active),40.6,7.11% (active),61.3,56.8,54,13.8,38.1%,26.4,44.5,–
Fc1ccc(-c2cc(C(Cl)Cl)no2)cc1,116%,97.6,78.7,131,102,84.9,99.3%,108,106%,96.1,109%,101,92.2,112,106,98.2%,93,108,–
Oc1[nH]c2ccccc2c1/C=c1/cc2c(c(-c3ccc(C(F)(F)F)cc3)n1)=Nc1ccccc1-2,55.3%,79.1,56.1,56.9,32,48.4,62.6%,29.6,4.59% (active),12,–,70.5,50.5,79,71.2,20.2%,74.8,31.7,–
COc1ccc(-c2oncc2-c2cc(OC)c3c(c2)OCO3)cc1,-1.77% (active),35.9,39.8,48.2,–,22.9,7.82% (active),22.4,7.62% (active),23.8,35.6%,37.9,66.2,19.7,53.3,7.36% (active),–,18.5,16
COc1ccc(-c2nnc(COc3ccc(NC(=O)Nc4ccccc4)cc3F)o2)cc1,79.4%,91.1,68.9,101,77.6,83.6,64%,58.7,36.1%,51.3,96.1%,114,75.7,99.1,99.2,2.7% (active),82,97.4,–
COc1cc(CSc2nc3ccc(Cl)cc3c(=O)n2-c2ccccc2)cc(OC)c1OC,77.5%,76,47.8,97.7,78.9,73.9,81.7%,69.8,45.6%,105,84.3%,84.7,81.7,–,72.5,77.8%,90.3,75.5,–
Nc1ccc2c(c1)Cc1cc(N)c(Cl)cc1-2,102%,89.8,52.6,115,98.5,94.1,118%,90,–,96.8,97.9%,112,84,113,98.2,–,–,107,79.8
O=C(NC1CCCC1)c1ccc(N2CCC(NCc3cccc(C(F)(F)F)c3)CC2)cc1,108%,94.2,62.3,101,97.9,101,92.1%,70.2,0.0064% (active),71.3,95.2%,94.2,89.5,98.4,94.1,90.4%,96.1,88.3,–
N#CCC1CCCC1,120%,94,97,104,98.1,89.9,91%,112,81.6%,97.2,98.9%,105,95.7,104,118,121%,106,101,–
